In the first assay the target is HECTD1. Briefly: pooled miR-30 sensor sort-seq; sequence = guide strand. The note with it: shRNA.
Sequence TTTACTTCGAATACAATCTATA yielded a sensor-assay potency score (higher = more potent) of -1.13.

The sequence TCGAATACAATCTATAAGCTGC had a sensor-assay potency score (higher = more potent) of 0.194. Turning to TTAACTTTCGAATTAACGCAAC, the sensor-assay potency score (higher = more potent) is -1.04. Same read-out and setting: as for TGCATCAGTAGCATCAACCTTG, the figure is 0.0486. Still for that read-out and setting: as for TAAGTCCTCATCATCATCGAGC, the figure is -0.93; as for TAGCACATAATCATCATCCCAT, 0.659.

Consider TTAATTGTTCACACCAGTCTGG, for which the sensor-assay potency score (higher = more potent) is -0.677. The same measure, in the same setting: as for TTGCGTACAACCGTGAGCCTGG, the figure is 0.726; as for TAGAGTTGAACAACCAGTGGTA, 0.312. Still for that read-out and setting: as for TTGACTACAATCTTGTTTCATA, the figure is -0.725. The same measure, in the same setting: as for TAAGAGGTCGTTGTGAAGCTGC, the figure is -0.0408.

Another assay deals with HEPH. The description is as above. Conditions: shRNA.
TAGTAGATTCTAGCACTCCATG gave a sensor-assay potency score (higher = more potent) of -1.17. Consider TGATATAGTAGATTCTTGCAGC, for which the sensor-assay potency score (higher = more potent) was -0.0504. On the same count and under the same terms, the value for TACAGCTTTCTTGTATCTGGAA was -0.122. Still for that read-out and setting: as for TATAGTAGATTCTTGCAGCTTG, the figure is 0.849; as for TAGCTTTCTCTGTCGATGTTGG, -0.344. Same read-out and setting: the value for TTTCTGTGCACACATGTTCAGC was -0.645.

As to TAGATGGTCTTCTTGTAGGTTC, the sensor-assay potency score (higher = more potent) was -0.407. Sequence TTGTCAGACTTTAAGAAGCTGG showed a sensor-assay potency score (higher = more potent) of -0.791.

Regarding TATCCTCTGAAAGCAGTCGGAA, the sensor-assay potency score (higher = more potent) was -1.21.

The record behind these values is the OligoGym collection.
Note: reference of the scale not given here.
